# ± gives the standard deviation.
# Tested on: MILI (PIWIL2) piRISC loaded with L1MC piRNA (26 nt)
# Experiment: pre-steady-state target cleavage rate (min^-1); guide: L1MC piRNA 5'p-UAACUAAAUACUAUGCAAGCUGUAGG; MIWI and MILI are mouse PIWI proteins and EfPiwi is from a freshwater sponge; tags in brackets are library labels; higher = faster piRNA-guided slicing of the target
# Settings: auxiliary factor: 500 nM mouse GTSF1
# Procedure, shortened: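 The pre-steady-state cleavage rate was derived from a burst-and-steady-state fit of Cleave-'n-Seq data. For these assays, 1 nM active affinity-purified piRISC loaded with a single synthetic guide was mixed with […] a transcribed, DNA-blocked target RNA library in HEPES–potassium acetate buffer at 33 °C, with or without 500 nM GTSF1 partner protein, for 0–8 or 0–960 min. Sequencing counts of uncleaved targets were normalised to depth and to weakly complementary targets, and k3 was capped at 0.0001 min^-1 after three trials were pooled.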
# 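Further: 1 nM active piRISC with 0.1 nM target library at 33 °C single turnover.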
row,Sequence,pre-steady-state target cleavage rate
1,UCCUCCUACUGCUUGCAUAGUAAUUAGUUA,0.2 ± 0.014
2,UCCUGCUACAGCAUGCAUAGUUUUUAGUUA,0.114 ± 0.019
3,UCCUCCUACUCCUUGCAUAGUAUUUAGUAA,0.147 ± 0.017
4,UCCUCCUACAGCUUGCUAAGUAUUUAGUUA,0.17 ± 0.012
5,UCCUGGAUGUCCUUGCAUAGUAGUUAGUUA,0.13 ± 0.036
6,UCCUGGAUGAGCUUGCAUAGUAUUUAGUUU [g2:g21:cont:t1U],0.226 ± 0.011
7,UCCUCCAUCAGCUUGCAUAGUAUUUAGUUA,0.248 ± 0.018
8,UCCUGGAUCAGCUUGCUUAGUAUUUAGUUA,0.248 ± 0.019
9,UCCUCGAUCAGCUUGCAUAGUAUUUAGUAA,0.269 ± 0.017
10,UCCUGCUACAGGAUGCAUAGUAUUUAGUAA,0.301 ± 0.044
11,UCCUGGAACAGCUUGCUUAGUAUUUAGUUA,0.264 ± 0.01
12,UCCUGGAUCAGGUAGCAUAGUAUUUAGUUA,0.118 ± 0.013
13,UCCUGGUACAGCUGGCAUAGUAUUUAGUUA,0.199 ± 0.022
14,UCCUGGAAGUGCUUGCAUAGUAUUUAGUUA,0.127 ± 0.013
15,UCCUGGUACAUGCUUGCAUAGUAUUUAGUUA,0.131 ± 0.018
16,UCCUCCUACAGCUUGCUUUGUAUUUAGUUA,0.18 ± 0.017
17,UCCUCCUACAGCUUGCAUUGUAUUUUGUUA,0.0994 ± 0.015
18,UCCUGGAACAGCUUGCAUAGUAUUUAGUUA [g2:g23:cont:t1A],0.297 ± 0.019
19,UCCUGGAUGUCGACGCAUAGUAUUUAGUUA,0.0214 ± 0.0042
20,UCCUGGAUCAGCUAGGAUAGUAUUUAGUUA,0.178 ± 0.013

row,Sequence,pre-steady-state target cleavage rate
1,UCCUCCUACAGCUUGGUUAGUAUUUAGUUA,0.269 ± 0.016
2,UCCUGGUACAGCUUGCAAAGUAUUAAGUUA,0.0919 ± 0.018
3,UCCUGCUACAGCUUGCAUAGUAUUUAGGUUA,0.265 ± 0.042
4,UCCUGCUACAGCAUGCAUAGUAUUAAGUUA,0.331 ± 0.043
5,UCCUGGAACUCCUUGCAUAGUAUUUAGUUA,0.238 ± 0.02
6,UCCUGGAUGUCGCUGCAUAGUAUUUAGUUA,0.0516 ± 0.0095
7,UCCUGGAUCAGGUUGCAUAGUAUUUAGUAA,0.227 ± 0.016
8,UCCUGGUACAGCUUGCACAGUAUUUAGUUA,0.156 ± 0.013
9,UCCUCCUAGAGCUUGGAUAGUAUUUAGUUA,0.217 ± 0.013
10,UCCUGGAACAGCUUGGAUAGUAUUUAGUAA,0.198 ± 0.023
11,UCCUGGAUCAGCAUGCAAAGUAUUUAGUUA,0.098 ± 0.011
12,UCCUGGAUCAUGCUUGCAUAGUAUUUAGUUA,0.18 ± 0.019
13,UCCUGGAACAGCUCGCAUAGUAUUUAGUUA,0.256 ± 0.012
14,UCCUGGAUCAGCAUGCAUAGUAUUUAGUUA,0.314 ± 0.019
15,UCCUGGAACAGCUUGCAUAGUAAAUAGUUA,0.153 ± 0.021
16,UCCUGGAUGUCCUGGCAUAGUAUUUAGUUA,0.066 ± 0.013
17,UCCUGGAUCAGGUUGCAUACUAUUUAGUUA,0.0436 ± 0.0082
18,UCCUGGAACACCUUGCAUUGUAUUUAGUUA,0.14 ± 0.018
19,UCCUGGAUGUCCUUGUAUAGUAUUUAGUUA,0.119 ± 0.018
20,UCCUGGAUGUGGUUGCAUAGUAUUUAGUAA,0.0925 ± 0.021
